In PubChem BioAssay AID977624 (Broad Institute, 2014):
Out of some 1,800 compounds screened, fewer than 10 were called active. Inconclusive results (about 44%) are left out.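 How the source made its calls: active means compound lowering the normal-ribosome reporter at least twice as much as the humanized-ribosome reporter, growth loss under a set limit; inconclusive means no clear call, values can overlap the other calls; inactive means the rest.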 Only a sample is shown.

Experiment: wild-type E. coli growth inhibition versus h34 humanized strain – h34 mutant RFP, wild-type GFP, cherry-pick, dose response (AID 977624)
Conditions: fluorescence, 24 h; series mostly up to 50 µM; activity change, negative = inhibition: at the top concentration

Activity change, negative = inhibition, inactive:
CCOc1ccc(CN(C)C(=O)c2ccc(NS(=O)(=O)c3ccc4[nH]c(=O)[nH]c4c3)cc2)cc1 0.841, CCc1nc2ccccc2n1CCc1ccccc1 -4.63, CCc1cc(C(=O)N2CCCC(C(=O)c3cccc4ccccc34)C2)n(C)n1 (centres undefined) 0.908, C=C(C)Cn1c(=O)c2c(nc3n2CCCN3Cc2ccccc2)n(C)c1=O 9.19, O=C(O)CCN(Cc1ccccc1)S(=O)(=O)c1ccccc1Cl 14.4, NC(=O)CSc1nc2cc([N+](=O)[O-])ccc2n1-c1cccc(C(F)(F)F)c1 11.7, CCC(C(=O)NCCc1ccc(C)cc1)n1nc(C)c2c(C)n(-c3ccccc3)nc2c1=O (centres undefined) -1.52, CCOc1ccccc1OCCCC(=O)N1CCN(S(=O)(=O)c2cc(F)ccc2F)CC1 -10.4, CN(Cc1ccc(F)cc1)C(=O)CN1CCN(S(=O)(=O)c2ccc3c(c2)OCCCO3)CC1 2.79, Cc1cccc(-c2nsc(SCC(=O)NCC3CCCO3)n2)c1 (centres undefined) 13.9, Cc1cc(C)n2nc(C(=O)Nc3cccc(S(=O)(=O)N(C)c4ccccc4)c3)nc2n1 -1.19, CC(=O)c1ccc(N2CCN(C(=O)C3CCN(S(=O)(=O)c4ccc5c(c4)CC(C)N5C(C)=O)CC3)CC2)cc1 (centres undefined) -7.8, Cc1cc(C)c(NC(=O)C(C)c2cccc(C(=O)c3ccccc3)c2)c(C)c1 (centres undefined) -10.5, COCC#Cc1ccc2c(c1)O[C@H](CN(C)C(=O)c1ccccc1)[C@@H](C)CN([C@H](C)CO)S2(=O)=O 4.68, C=CCn1c(SCc2n[nH]c(=S)n2-c2ccccc2)nnc1-c1ccccc1 -5.43, CC(=O)c1ccccc1OCCOCCOCCOc1ccccc1C(C)=O 7.68, Brc1ccccc1CN1CCC(Cc2ccccc2)CC1 -3.84, CCn1cc(CCC(=O)NCCc2ccccc2)c2ccccc21 -11.8, COc1ccccc1N(C)S(=O)(=O)c1ccc(Cl)c(C(=O)NC2=NCCS2)c1 -3.78, O=C(COC(=O)CNC(=O)c1ccc(F)cc1)Nc1cccc(S(=O)(=O)N2CCCC2)c1 13.5, COC(=O)c1ccc2nc(-c3cccc(Br)c3)c(Cc3ccsc3)n2c1 4.56, COc1cccc(C(=O)C2CCCN(C/C=C/c3ccccc3OC)C2)c1 (centres undefined) 5.82, O=C(NCc1ccccc1)c1cc(S(=O)(=O)N2CCCCC2)ccc1N1CCOCC1 -1.63, CC(=O)c1c(N2CCOCC2)nc2ccc(Cl)cc2c1-c1ccccc1 11.3, O=C(NCc1nnnn1-c1ccc(Cl)cc1)c1ccc([N+](=O)[O-])o1 -13.2, O=C(CCC(=O)N1CCN(c2ccc(F)cc2)CC1)N1CCN(c2ccc(F)cc2)CC1 -3.59, COc1cccc(-c2ccc(SCc3ccccn3)nn2)c1 1.75, CCC(C(=O)NC1CCCC1)n1c(-c2ccnc3ccccc23)nc2ccccc21 (centres undefined) -2.18, C=CCNC(=O)c1ccccc1CCc1ccccc1 9.97, C=CCN(CC(O)c1cccc([N+](=O)[O-])c1)C(C)CCc1ccccc1 (centres undefined) -21.3, CO[C@@H]1CN(C)C(=O)c2cc(NC(=O)C3CCCC3)ccc2OC[C@@H](C)N(C(=O)Nc2ccc(C(F)(F)F)cc2)C[C@H]1C 5.42, COc1ccc(OC)c(CN2CCCC(C(=O)c3ccccc3SC)C2)c1 (centres undefined) 7.44, CCN1CCN(c2c(Cl)cccc2NC(=O)c2ccc([N+](=O)[O-])o2)CC1 -9.62, CCN(C(=O)CSc1cc(C)c2ccc(OC)cc2n1)C1CCS(=O)(=O)C1 (centres undefined) -4.12, Cc1noc(NS(=O)(=O)c2ccc(NC(=O)c3cc(-c4ccccc4Cl)nc4ccccc34)cc2)c1C -2.62, O=C(COC(=O)C1CC1)Nc1nc(-c2ccc(F)c(F)c2)cs1 -5.56, COc1cccc(NC(=O)c2ccc(C(=O)c3ccccc3)o2)c1 -3.61, COc1ccc(C(=O)C2CCCN(C(=O)c3noc4c3CCCC4)C2)cc1F (centres undefined) 9.37, COc1ccc(C(=O)N(c2ccccc2)c2nccc3ccccc23)cc1OC 6.84, COc1ccc(C2CC(=O)CCN2S(=O)(=O)c2ccc(C)cc2)cc1 (centres undefined) -6.06, O=C(NCc1ccc(S(=O)(=O)Nc2ccccc2Cl)s1)c1ccccc1 3.75, Cc1ccc(C)c(-c2[nH]ncc2CN2CCCC(CO)(Cc3ccccc3C)C2)c1 (centres undefined) 0.321, Cc1nn(-c2cccc(Cl)c2)nc1C(=O)O -8.21, CC1CCN(c2ccc3nnc(CCC(=O)Nc4cccc(F)c4)n3n2)CC1 -8.21, O=C1c2ccccc2NC(c2ccc(-c3cccc([N+](=O)[O-])c3)o2)N1O (centres undefined) -11.5, COc1ccc(OC)c(-c2csc(NC(=O)C3COc4ccccc4O3)n2)c1 (centres undefined) -3.69, COc1ccc(-n2nc3cc(N)c(Br)cc3n2)cc1 -3.96, CN1C(=O)c2cc(NC(=O)c3cccc(F)c3)ccc2OC[C@H]2O[C@@H](CC(=O)N3CCc4ccccc4C3)CC[C@@H]21 -5.65, Brc1cc2c(cc1Br)OCCOCCOCCO2 3.87, COC(=O)CC#C[C@H](C)[C@@H](NS(=O)(=O)c1ccc([N+](=O)[O-])cc1)C(C)(C)C 14.2, Cc1cc(C(=O)NCCC2=CCCCC2)ccc1[N+](=O)[O-] -3.82, CN(C)S(=O)(=O)c1ccc(Cl)c(C(=O)OCC(=O)NC(=O)c2cccn2C)c1 7.26, COC(=O)c1cc(S(=O)(=O)NCc2ccc3c(c2)OCO3)cn1C 0.059, Cc1ccc(-c2cc(-c3ccc(C)cc3)[n+](-c3ccc(C(=O)[O-])cc3)c(-c3ccc(C)cc3)c2)cc1 11, CC(=O)Nc1ccc(NS(=O)(=O)c2ccc(Cl)s2)cc1 2.3, CN(c1ccc(C(=O)NCc2cccs2)cc1)S(=O)(=O)c1ccccc1 -3, CCn1nc(C(=O)OCc2cccc(S(=O)(=O)N(C)C)c2)c2ccccc2c1=O 3.66, COc1cccc(NC(=O)CSc2nc3c(sc4ccccc43)c(=O)n2CCN(C)C)c1 10.7, O=C(CC1C(=O)NCCN1CC1CCCCC1)NCc1ccc(F)cc1F (centres undefined) 5.47, CC(=O)N1CCN(c2nc(-c3cccs3)nc3ccccc23)CC1 -6.03, COc1ccc(NC(=O)c2sccc2-n2cccc2)cc1 7.88, O=C(Cc1ccc(NC(=O)C2CCCN(C(=O)CCc3ccccc3)C2)cc1)Nc1cccc(C(=O)N2CCCC2)c1 (centres undefined) 2.02, COc1ccc(Nc2nc(NCCO)nc(N3CCCC3)n2)cc1 -2.08, CC(C)[C@H](NC(=O)c1ccc([N+](=O)[O-])cc1Cl)C(=O)N1CCN(C/C=C/c2ccccc2)CC1 -11.6, COc1ccccc1NC(=O)CN1CCSc2ccccc21 -10.7, O=C(NCc1ccccc1Cl)[C@H]1CCCN1C(=O)[C@H]1CCCN1C(=O)c1cccc2ccccc12 0.914, CC1(C(=O)Nc2ccc3c(c2)OCCO3)CSCC(=O)N1CCOc1ccccc1 (centres undefined) 6.15, O=S(=O)(c1cnc(Cl)c(Cl)c1)N1CCCc2ccccc21 2.93, CCOC(=O)C1(CCCc2ccccc2)CCN(C(=O)CCn2cncn2)CC1 11.3
